Source: PubChem BioAssay (NCATS)
Inconclusive results are not listed. Values without a mark were called inactive. Active and inactive are the calls of the source. The call rests on the fitted dose curve; in most records, active means well fitted inhibition curve with a large enough effect; inconclusive means small, poorly fitted or top-dose-only effect; inactive means flat fitted curve, though single readings scatter.

System: CP297
Assay: qHTS profiling for inhibitors of Plasmodium falciparum proliferation (AID 504749); further: nearly all actives have a fitted effect of over 60% in size;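 on activity, negative = inhibition: 0% = DMSO vehicle and full inhibition = artemisinin control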
Details: P. falciparum in erythrocytes, SYBR Green DNA, 72 h; series mostly up to 28.7 µM; activity, negative = inhibition: at the top concentration
Method in brief: (§1)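 Each compound contacts P. falciparum-infected red blood cells for 72 h at 37 C; lysis buffer (Tris, EDTA, saponin, Triton X, SYBR Green I) is added and fluorescence measured next morning; values normalized to controls.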
Potency means the concentration at half of the fitted maximal effect.

SMILES	activity, negative = inhibition
CCCCC[C@H](O)/C=C/[C@H]1[C@H](O)CC(=O)[C@@H]1C/C=C\CCCC(=O)O	-4.6%
O=C(CCCN1CCC(C(=O)c2ccc(F)cc2)CC1)c1ccc(F)cc1	-0.572%
C(=C\c1ccncc1)/c1ccccc1	-2.81%
O=C1N=C2SCCN2C(=O)C1Cc1ccc(Cl)cc1 (stereo not drawn)	-7.08%
CCCCCCCCCCCC(=O)N(CCO)CCO	-5.84%
Cc1nc(NS(=O)(=O)c2ccc(N)cc2)nc(C)c1Br	4.75%
O=c1[nH]c(=O)n([C@H]2C[C@H](O)[C@@H](CO)O2)cc1/C=C/Br	2.63%
CC12CCC(C[N+](C)(CCC[N+](C)(C)C)C1)C2(C)C (stereo not drawn)	-7.37%
F[Si-2](F)(F)(F)(F)F	2.92%
CN(Cc1ccccc1)Cc1ccccc1	-0.14%
O=[n+]1ccn([O-])c2ccccc21	-0.793%
OCC(O)CO	1.83%
CC(=O)NCCCS(=O)(=O)O	0.7%
CCN(CC)CCOc1ccc2nc(N(C)C)sc2c1	-0.44%
Cc1cccc(Nc2ncccc2C(=O)O)c1C	1.94%
CCCCC(CC)CCC(CC(C)C)OS(=O)(=O)O (stereo not drawn)	-6.28%

SMILES	activity, negative = inhibition
C[C@H](N)C(=O)N[C@@H](C)P(=O)(O)O	-1.09%
CC(=O)Nc1ccc(NC(=S)NC(=O)c2ccc(C(C)(C)C)cc2)cc1	-2.64%
CN1CCc2c(c3ccccc3n2Cc2ccccc2)C1	-23.8% [at 12.8 µM]
Cc1cc(-c2ccc(N=Nc3ccc4c(S(=O)(=O)O)cc(S(=O)(=O)O)c(N)c4c3O)c(C)c2)ccc1N=Nc1ccc2c(S(=O)(=O)O)cc(S(=O)(=O)O)c(N)c2c1O	2.66%
CCC(C(=O)NC(N)=O)c1ccccc1 (stereo not drawn)	-16.7%
CCc1ncnc2cc(OC)c(OC)cc12	-9.34%
Cc1ncc(C[n+]2csc(CCO)c2C)c(N)n1	-13% [at 12.8 µM]
O[C@@H]([C@H](O)[C@H](O)CBr)[C@H](O)CBr	8.45%
O=[N+]([O-])c1c(Cl)cccc1-c1c[nH]cc1Cl	0.179%
C[C@@](Cc1ccc(O)c(O)c1)(NN)C(=O)O	-20.9%
CC(=O)Oc1cc(C(F)(F)F)ccc1C(=O)O	0.934% [at 12.8 µM]
CCCCC	-12.9%
O=P(O)(O)CP(=O)(O)O	-2.76%
CCCCC[C@H](O)/C=C/[C@@H]1[C@H]2C/C(=C/CCCC(=O)O)O[C@H]2C[C@H]1O	-2.84%
C[Si](C)(C)O[Si](C)(C)C	-3.2%
Cc1c(C)c2c(c(C)c1OC(=O)CCC(=O)O)CC[C@@](C)(CCC[C@H](C)CCC[C@H](C)CCCC(C)C)O2	-0.309%

System: CP305
Assay: as above
Details: P. falciparum in erythrocytes, SYBR Green DNA, 72 h; series mostly up to 28.7 µM; activity, negative = inhibition: at the top concentration
Method in brief: as §1

SMILES	activity, negative = inhibition	Potency
CCCCC[C@H](O)/C=C/[C@H]1[C@H](O)CC(=O)[C@@H]1C/C=C\CCCC(=O)O	-2.23%	–
C(=C\c1ccncc1)/c1ccccc1	-3.13%	–
O=C1N=C2SCCN2C(=O)C1Cc1ccc(Cl)cc1 (stereo not drawn)	-5.67%	–
CCCCCCCCCCCC(=O)N(CCO)CCO	1.99%	–
Cc1nc(NS(=O)(=O)c2ccc(N)cc2)nc(C)c1Br	9.01%	–
O=c1[nH]c(=O)n([C@H]2C[C@H](O)[C@@H](CO)O2)cc1/C=C/Br	-0.704%	–
CC12CCC(C[N+](C)(CCC[N+](C)(C)C)C1)C2(C)C (stereo not drawn)	-0.47%	–
CC(C)NCC(O)COc1ccccc1-n1cccc1 (stereo not drawn)	-1.28%	–
F[Si-2](F)(F)(F)(F)F	6.13%	–
CN(Cc1ccccc1)Cc1ccccc1	-3.66%	–
O=[n+]1ccn([O-])c2ccccc21	-4.04%	–
OCC(O)CO	0.33%	–
CC(=O)NCCCS(=O)(=O)O	-11.9%	–
CCN(CC)CCOc1ccc2nc(N(C)C)sc2c1	1.47%	–
Cc1cccc(Nc2ncccc2C(=O)O)c1C	3.28%	–
CCCCC(CC)CCC(CC(C)C)OS(=O)(=O)O (stereo not drawn)	-2.6%	–
C[C@H](N)C(=O)N[C@@H](C)P(=O)(O)O	-0.212%	–
CC(=O)Nc1ccc(NC(=S)NC(=O)c2ccc(C(C)(C)C)cc2)cc1	-6.28%	–

SMILES	activity, negative = inhibition	Potency
CN1CCc2c(c3ccccc3n2Cc2ccccc2)C1	-20.2% [at 12.8 µM]	–
CO/N=C(\C(=O)N[C@@H]1C(=O)N2C(C(=O)[O-])=C(C[n+]3cccc4c3CCC4)CS[C@H]12)c1csc(N)n1	-9.23%	–
Cc1cc(-c2ccc(N=Nc3ccc4c(S(=O)(=O)O)cc(S(=O)(=O)O)c(N)c4c3O)c(C)c2)ccc1N=Nc1ccc2c(S(=O)(=O)O)cc(S(=O)(=O)O)c(N)c2c1O	-3.75%	–
CCC(C(=O)NC(N)=O)c1ccccc1 (stereo not drawn)	5.25%	–
Cn1cc(NC(=O)c2cc(NC(=O)c3cc(NC=O)cn3C)cn2C)cc1C(=O)NCCC(=N)N	–	8.49 µM (active)
CCc1ncnc2cc(OC)c(OC)cc12	0.165%	–
Cc1ncc(C[n+]2csc(CCO)c2C)c(N)n1	1.46% [at 12.8 µM]	–
O[C@@H]([C@H](O)[C@H](O)CBr)[C@H](O)CBr	5.3%	–
O=[N+]([O-])c1c(Cl)cccc1-c1c[nH]cc1Cl	-8.13%	–
C[C@@](Cc1ccc(O)c(O)c1)(NN)C(=O)O	0.402%	–
CC(=O)Oc1cc(C(F)(F)F)ccc1C(=O)O	-7.02% [at 12.8 µM]	–
CCCCC	14.3%	–
O=P(O)(O)CP(=O)(O)O	-8.11%	–
CCCCC[C@H](O)/C=C/[C@@H]1[C@H]2C/C(=C/CCCC(=O)O)O[C@H]2C[C@H]1O	-1.02%	–
C[Si](C)(C)O[Si](C)(C)C	-2.35%	–
O.O.O.O.O.O.O.O=S(=O)([O-])[O-].[Co+2]	–	6.75 µM (active)
Cc1c(C)c2c(c(C)c1OC(=O)CCC(=O)O)CC[C@@](C)(CCC[C@H](C)CCC[C@H](C)CCCC(C)C)O2	8.21%	–
CCOC(=O)c1c[nH]c2cc(OCC(C)C)c(OCC(C)C)cc2c1=O	–	0.0675 µM (active)
